From PubChem BioAssay (Tox21)
Several values for one entry are separate records, joined by “and”; a condition that tells them apart may be missing. Identical values can stand only once. Results filed as inconclusive are left out. Activity calls are given as the source filed them. Calls follow the shape of the dose curve; as a rule, active = well fitted curve in the direction sought with a large enough effect in the repeat runs; inconclusive = weak or mixed curves; inactive = no such curve, though single readings can be large; an effect the other way counts as inactive or inconclusive.

Columns and labels:
[1] = qHTS RealTime-Glo MT Cell Viability Assay in HEK293 cells - 16 hour (AID 1224872); also: top concentration of the series differs between compounds; nearly all actives have a fitted effect of over 50% in size
How it was run: (§1)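 Homogeneous bioluminescent viability format in HEK293 cells (600 cells/well). Following 5 h at 37 C/5% CO2, 23 nL compound was pintooled; the signal was measured repeatedly during 40 h incubation.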

[2] = qHTS RealTime-Glo MT Cell Viability Assay in HepG2 cells - 8 hour (AID 1224873); also: nearly all actives have a fitted effect of over 55% in size
How it was run: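 HepG2 cells mixed with RealTime-Glo MT reagents (NanoLuc plus cell-permeant prosubstrate) were seeded at 600 cells/well, incubated 5 h at 37 C/5% CO2, then pinned with compounds in DMSO; nonlytic luminescence tracked viability during 40 h treatment.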

[3] = qHTS RealTime-Glo MT Cell Viability Assay in HEK293 cells - 40 hour (AID 1224874); settings: RealTime-Glo luminescence; max response: hits give low values; also: nearly all actives have a fitted effect of over 50% in size
How it was run: (§2)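 600 HEK293 cells per well, dispensed already mixed with RealTime-Glo MT reagents. Compound dosing came 5 h later. The same wells were read for luminescence at 0, 8, 16, 24, 32 and 40 h of exposure at 37 C.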

[4] = A CellTox Green Cytotoxicity Assay to monitor cytotoxicity in HEK293 cells - 24 hour (AID 1224875); also: series mostly up to about 77 µM; nearly all actives have a fitted effect of over 45% in size
How it was run: (§3)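 Dead-cell fluorescence measured kinetically: asymmetric cyanine dye, HEK293, 600 cells/well, 5 h settle, 23 nL cpd/DMSO, 37 C, reads 0–40 h every 8 h.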

[5] = A CellTox Green Cytotoxicity Assay to monitor cytotoxicity in HepG2 cells - 16 hour (AID 1224876); also: nearly all actives have a fitted effect of over 45% in size
How it was run: (§4)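 First, HepG2 cells (600/well) mixed with reagent were plated; second, after 5 h at 37 C they received compounds via pintool; third, fluorescence was measured at 0 h through 40 h at 8 h intervals.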

[6] = qHTS RealTime-Glo MT Cell Viability Assay in HepG2 cells - 32 hour (AID 1224877); also: nearly all actives have a fitted effect of over 55% in size
How it was run: (§5)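 Cell number in HepG2 cultures estimated from NanoLuc luminescence generated by metabolic reduction of a prosubstrate by living cells. The homogeneous, nonlytic format allowed repeated reads at 0, 8, 16, 24, 32 and 40 h of compound exposure.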

[7] = A CellTox Green Cytotoxicity Assay to monitor cytotoxicity in HepG2 cells - 24 hour (AID 1224878); also: nearly all actives have a fitted effect of over 45% in size
How it was run: as §4

[8] = qHTS RealTime-Glo MT Cell Viability Assay in HEK293 cells - 0 hour (AID 1224880); also: top concentration of the series differs between compounds; nearly all actives have a fitted effect of over 45% in size
How it was run: as §2

[9] = A CellTox Green Cytotoxicity Assay to monitor cytotoxicity in HepG2 cells - 0 hour (AID 1224882); also: nearly all actives have a fitted effect of over 35% in size
How it was run: as §4

[10] = A CellTox Green Cytotoxicity Assay to monitor cytotoxicity in HepG2 cells - 32 hour (AID 1224883); also: nearly all actives have a fitted effect of over 50% in size
How it was run: as §4

[11] = A CellTox Green Cytotoxicity Assay to monitor cytotoxicity in HEK293 cells - 8 hour (AID 1224884); also: nearly all actives have a fitted effect of over 35% in size
How it was run: as §3

[12] = qHTS RealTime-Glo MT Cell Viability Assay in HepG2 cells - 16 hour (AID 1224885); also: nearly all actives have a fitted effect of over 50% in size
How it was run: as §5

[13] = qHTS RealTime-Glo MT Cell Viability Assay in HEK293 cells - 24 hour (AID 1224886)
How it was run: as §1

[14] = qHTS RealTime-Glo MT Cell Viability Assay in HEK293 cells - 8 hour (AID 1224887)
How it was run: as §2

[15] = A CellTox Green Cytotoxicity Assay to monitor cytotoxicity in HEK293 cells - 16 hour (AID 1224888); also: nearly all actives have a fitted effect of over 35% in size
How it was run: as §3

[16] = qHTS RealTime-Glo MT Cell Viability Assay in HepG2 cells - 0 hour (AID 1224889); also: nearly all actives have a fitted effect of over 50% in size
How it was run: as §5

[17] = A CellTox Green Cytotoxicity Assay to monitor cytotoxicity in HepG2 cells - 8 hour (AID 1224890); also: nearly all actives have a fitted effect of over 45% in size
How it was run: as §4

[18] = qHTS assay to identify small molecule antagonists of the estrogen receptor alpha (ER-alpha) signaling pathway using the BG1 cell line in the presence of 0.1 nM 17-beta-estradiol - cell viability counter screen (AID 1259241); also: nearly all actives have a fitted effect of over 40% in size
How it was run: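 Live-cell protease activity (CellTiter-Fluor fluorescence, 30 min) was read in the same wells after VM7Luc4E2 cells had been exposed to compounds with 0.1 nM 17beta-estradiol for 22 hr at 37C.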

[19] = A CellTox Green Cytotoxicity Assay to monitor cytotoxicity in HEK293 cells - 32 hour (AID 1224881); also: nearly all actives have a fitted effect of over 40% in size
How it was run: as §3

[20] = A CellTox Green Cytotoxicity Assay to monitor cytotoxicity in HepG2 cells - 40 hour (AID 1224879); also: nearly all actives have a fitted effect of over 40% in size
How it was run: as §4
% is scaled to controls: 0 for no effect and ±100 for the full control effect.

Nc1c(I)cc(I)c(C(=O)N(CCC(=O)O)c2ccccc2)c1I
inactive: Potency [1] | Potency [2] | max response [3] -10.8% | Potency [4] | Potency [5] | Potency [6] | Potency [7] | Potency [8] | Potency [9] | Potency [10] | Potency [11] | Potency [12] | Potency [13] | Potency [14] | Potency [15] | Potency [16] | Potency [17] | Potency [18]

O=[N+]([O-])c1cccc(S(=O)(=O)NCCNS(=O)(=O)c2cccc([N+](=O)[O-])c2)c1
inactive: Potency [1] | Potency [2] | max response [3] -6.21% | Potency [4] | Potency [5] | Potency [6] | Potency [7] | Potency [8] | Potency [19] | Potency [9] | Potency [10] | Potency [11] | Potency [12] | Potency [13] | Potency [14] | Potency [15] | Potency [16] | Potency [17] | Potency [18]

CCC(=O)OC/C=C/c1ccccc1
inactive: Potency [1] | Potency [2] | max response [3] 1.64% and -7.61% | Potency [4] | Potency [5] | Potency [6] | Potency [7] | Potency [20] | Potency [8] | Potency [9] | Potency [10] | Potency [11] | Potency [12] | Potency [13] | Potency [15] | Potency [16] | Potency [17] | Potency [18]

CCC(C)(O)CCC=C(C)C (stereo not drawn)
inactive: Potency [1] | Potency [2] | max response [3] -9.96% | Potency [4] | Potency [5] | Potency [6] | Potency [7] | Potency [8] | Potency [19] | Potency [9] | Potency [10] | Potency [11] | Potency [12] | Potency [13] | Potency [15] | Potency [16] | Potency [17] | Potency [18]
